In PubChem BioAssay AID1159580 (chemical genetic matrix, 2015):
Among all 5,500 compounds or so, about 2,000 (36%) were called active. Another 18% or so got no clear call; they are omitted. No stated cut-off is given here; in the data, active means normalized growth mostly below about 0.91 (no sharp cut-off); inconclusive means no clear call, values can overlap the other calls; inactive means mostly above about 0.92. The list shows a part of the results.

Assay: chemical genetic growth profiling, strain panel (AID 1159580);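 further: tested at 20 µM; growth read once vehicle control cultures reached saturation at 30 °C; 1 = growth at the plate median or of vehicle wells; lower values mean less growth of the strain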
Details: S. cerevisiae deletion strains, growth OD

Measured: normalized growth

NC(=O)c1cc(N2CC2)c([N+](=O)[O-])cc1[N+](=O)[O-]
inactive: locus YAL040C, strain CLN3, hits give low values 1 | locus YCL061C, strain MRC1 (second series), hits give low values 0.994 | locus YDR363W, strain ESC2, hits give low values 0.993 | locus YER002W, strain NOP16, hits give low values 1.02 | locus YMR263W, strain SAP30, hits give low values 1 | locus YMR307W, strain GAS1, hits give low values 0.986 | locus YNL175C, strain NOP13, hits give low values 1.02 | locus YNL197C, strain WHI3, hits give low values 1 | locus YNL224C, strain SQS1, hits give low values 0.997 | locus YOR083W, strain WHI5 (second series), hits give low values 1.01
